PubChem BioAssay AID1851 (National Center for Advancing Translational Sciences (NCATS), 2009)
Values joined by “and” are separate entries in the source; they are usually repeats but may differ in a detail not shown here. Equal values may be shown once. The whole screen tested about 16,000 compounds, of which about 2,600 (16%) were called active. Not shown: some 20% with an inconclusive outcome. Calls follow the shape of the dose curve; as a rule, active = well fitted curve in the direction sought with a large enough effect; inconclusive = small, poorly fitted or top-dose-only effect, or effect the other way; inactive = no such curve, though single readings can be large or run the other way. Only a sample is shown. More than one record can exist for a structure, and the calls need not agree.

These molecules were tested against Cytochrome P450 2D6 (Homo sapiens) (UniProt P10635) (assay: Cytochrome panel assay with activity outcomes). Details: recombinant CYP, pro-luciferin dealkylation, luminescence, p450-cyp2d6; series mostly up to 57.1 µM.
% is scaled to controls: 0 for no effect and ±100 for the full control effect.

Sequence of Cytochrome P450 2D6 (Homo sapiens) (P10635 whole entry, looked up): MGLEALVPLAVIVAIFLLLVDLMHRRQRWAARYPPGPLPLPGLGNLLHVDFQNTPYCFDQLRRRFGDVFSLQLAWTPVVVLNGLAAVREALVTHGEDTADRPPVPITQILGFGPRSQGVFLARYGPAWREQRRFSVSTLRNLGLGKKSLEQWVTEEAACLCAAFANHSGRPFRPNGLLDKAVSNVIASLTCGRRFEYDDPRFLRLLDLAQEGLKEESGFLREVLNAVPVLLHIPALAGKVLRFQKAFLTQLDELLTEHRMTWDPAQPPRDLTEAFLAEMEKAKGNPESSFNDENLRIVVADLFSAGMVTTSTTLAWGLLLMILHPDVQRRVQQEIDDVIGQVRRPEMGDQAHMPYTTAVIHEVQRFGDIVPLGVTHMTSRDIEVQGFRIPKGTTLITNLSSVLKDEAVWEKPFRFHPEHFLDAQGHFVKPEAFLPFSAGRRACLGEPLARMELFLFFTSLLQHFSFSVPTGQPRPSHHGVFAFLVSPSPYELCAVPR

Structure (SMILES)	AC50	activity, negative = inhibition
COC(=O)[C@@]1(Cc2ccc(OC)cc2)[C@@H]2[C@@H](CC(=O)[C@H]2CC(=O)C(=O)N(C)C)CN1C(=O)c1ccccc1	inactive	–
O=C(O)c1ccc(C(=O)c2ccccc2)c(C(=O)O)c1	–	14.9% [at 11.4 µM] (inactive)
C[C@@H]1C[C@H](OC(=O)c2ccccc2O)CC(C)(C)C1	inactive	–
COc1nc(C)nc(Cl)c1NC1=NCCN1	inactive	–
COC(=O)C/C=C1\c2ccccc2[C@H](OC)[C@H]1C	–	5.25% [at 11.4 µM] (inactive)
N[C@@H](C(=O)O)c1ccc(C(=O)O)c(C(=O)O)c1	7.94 µM (active) and inactive	–
Cc1cc2c(nc1C)CCCN2C[C@@H](O)CN1CCN(C)CC1	–	-5.57% [at 11.4 µM] (inactive)
COc1ccc([C@@H]2CC(=O)c3c(O)cc(O[C@H]4O[C@@H](CO[C@H]5O[C@@H](C)[C@@H](O)[C@@H](O)[C@@H]5O)[C@@H](O)[C@@H](O)[C@@H]4O)cc3O2)cc1O	inactive	–
CCCCN(C)S(=O)(=O)c1ccc(C(=O)Nc2nnc(CSC)o2)cc1	inactive	–
N=c1nc(N2CCCCC2)cc(N)n1O	inactive	–
COc1ccc2c(c1OC)C(=O)OC2[C@H]1c2c(cc3c(c2OC)OCO3)CCN1C (stereo not given in full)	10 µM (active)	–
CC(=O)Nc1c(I)c(C(=O)N[C@H]2[C@@H](O)[C@H](O)[C@H](CO)O[C@@H]2O)c(I)c(N(C)C(C)=O)c1I	inactive	–
Cc1cc(C)c2c(SCc3ccc(Cl)cc3Cl)nc(N)nc2n1	–	-17.3% [at 11.4 µM] (inactive)
O=C(OCc1nc2ccccc2s1)c1ccc(Br)s1	inactive	–
N[C@@H](CO)C(=O)NNCc1ccc(O)c(O)c1O	inactive	–
CN=C1S/C(=C\c2ccc(Sc3ccc(Cl)cc3)o2)C(=O)N1C	inactive	–
COC(=O)Cn1c(CN(Cc2ccccc2)Cc2ccccc2)nc2c1c(=O)[nH]c(=O)n2C	inactive	–
N[C@H](C(=O)O)c1nn[nH]n1	inactive	–
c1ccc2cc(NCNc3ccc4ccccc4c3)ccc2c1	1 µM (active)	–
COC(=O)C[C@@H]1O[C@H]1[C@H](C)[C@@H](OC)C(C)C	–	5.88% [at 11.4 µM] (inactive)
O=C1CC2(CCCC2)CC(=O)N1CCNC[C@H]1COc2ccccc2O1	0.126 µM (active)	–
O=C(O)/C=C(/C(=O)O)[C@]12CCN3CC4=CCO[C@@H]5CC(=O)N[C@@H]1[C@H]5[C@H]4C[C@H]32	–	-1.84% [at 11.4 µM] (inactive)
O=C(O)[C@H](Cc1ccc(O)c([N+](=O)[O-])c1)N1C(=O)c2ccccc2C1=O	–	6.61% [at 11.4 µM] (inactive)

Structure (SMILES)	AC50	activity, negative = inhibition
COC(=O)[C@@H]1CC[C@H](C)[C@@H](c2ccc(C)cc2)N1C(=O)c1ccc(/C=N\OC[C@@H](C)[C@H](OCc2ccccc2)C(C)C)cc1	3.98 µM (active)	–
O=C(NCc1ccco1)c1cc(C(=O)C2CCCCC2)c[nH]1	inactive	–
O=C(NCc1ccccc1)C12CN(Cc3ccccc3)CC1C(c1cccc([N+](=O)[O-])c1)=NO2 (stereo not given)	5.01 µM (active)	–
CCOC(=O)c1cc2sc(C)cc2n1CC(=O)N1CCN(C(=O)c2ccco2)CC1	inactive	–
Cc1cc(C)c2cc(C#N)c(NCCOC(=O)c3ccccc3C)nc2c1	inactive	–
CCC(CC)C(=O)Nc1cccc(C(=O)Nc2ccc(OC)cc2[N+](=O)[O-])c1	inactive	–
COc1ccc(CCn2c3c(c(=O)[nH]c2=O)C(NC(=O)c2cccs2)(C(F)(F)F)C(=O)N3)cc1OC (stereo not given)	inactive	–
CNc1nc(-c2ccccc2OC)nc2ccccc12	20 µM (active)	–
COc1ccccc1CN1CC2(CCN(C(=O)c3cnccn3)CC2)C1	inactive	–
O=C(c1cccc(F)c1)N1CCC2(CC1)CCN(C(c1ccccc1)c1ccccc1)CC2	3.16 µM (active)	–
CCn1c(=O)[nH]c2ccccc21	inactive	–
COc1cccc(-c2nccc(N(C)Cc3ccco3)n2)c1	1.26 µM (active)	–
O=C(CSc1nnc(-c2ccccn2)n1Cc1ccco1)Nc1ccc2c(c1)OCO2	inactive	–
O=C(NNS(=O)(=O)c1ccc(Cl)cc1)NC1CCCCC1	inactive	–
Cc1ccc(NC(=S)N2CCN(CCN3C(=O)c4cccc5cccc(c45)C3=O)CC2)cc1	inactive	–
Cc1ccc(S(=O)(=O)Oc2cc(S(=O)(=O)O)cc3cc(S(=O)(=O)O)cc(N)c23)cc1	–	8.03% [at 11.4 µM] (inactive)
O=C(Nc1ccccc1)/C(=C\c1ccncc1)NC(=O)c1ccccc1	inactive	–
CC(=O)NCCNc1nc(-c2ccc3c(c2)OCO3)nc2ccccc12	12.6 µM (active)	–
C[N+](C)(C)CCOC(N)=O	inactive	–
CNc1oc(-c2cccs2)nc1C#N	inactive	–
CC(C)c1nc2ccccn2c1NC1CCCCC1	3.16 µM (active)	–
COC(=O)c1ccccc1-c1ccc(/C=C2\C(=O)N(c3ccccc3)N=C2c2ccccc2)o1	inactive	–
O=C(Nc1ccccc1)c1cc(-n2cnnc2)ccc1Cl	inactive	–

Structure (SMILES)	AC50	activity, negative = inhibition
CCOC(=O)CC(Nc1nc(N2CCOCC2)nc(N2CCOCC2)n1)c1ccccc1Cl (stereo not given)	inactive	–
CC(C)CNc1nc(N)[nH]c(=O)c1NC=O	–	-2.42% [at 11.4 µM] (inactive)
O=c1cc(-c2ccccc2)[nH]c2nc(Cl)ccc12	inactive	–
COCCNC(=O)c1cc(-c2cccc(OC)c2)on1	inactive	–
CC(C)Nc1nc(NC(C)(C)C)nc(Oc2ccc(=O)n(-c3ccccc3)n2)n1	inactive	–
CCCN(CCC)S(=O)(=O)c1ccc(C(=O)O)cc1	–	1.42% [at 25.6 µM] (inactive)
CCC(=O)NC(Nc1sc2c(c1C(=O)OC)CCCC2)(C(F)(F)F)C(F)(F)F	inactive	–
CC(=O)OC[C@@H]1O[C@H](C/C=N\O[C@@H](C)c2cn([C@H](CO)Cc3ccccc3)nn2)C=C[C@@H]1OC(C)=O	–	6.63% [at 11.4 µM] (inactive) and -11.6% [at 11.4 µM] (inactive)
O=C1CCCC=C1[C@@H](O)CCOC(c1ccccc1)(c1ccccc1)c1ccccc1	–	-20.1% [at 11.4 µM] (inactive)
COCCNc1ncnc2ccc(-c3ccc(C(=O)N(C)C)cc3)cc12	inactive	–
O=C(O)[C@H]1CCCC[C@@H]1c1c2ccc(=O)c(O)c-2oc2c(O)c(O)ccc12	–	-0.179% [at 11.4 µM] (inactive)
CCOC(=O)c1cc(-c2ccccc2)sc1NC(=S)Nc1cc(C)ccn1	inactive	–
NCCSS(=O)(=O)CCN	–	27.6% [at 11.4 µM] (inactive)
CCOC(=O)C1=C(c2ccccc2)N=c2s/c(=C\c3cccc(O)c3)c(=O)n2C1c1cccs1 (stereo not given)	3.16 µM (active)	–
CC1=CC(=C2C(=O)c3ccccc3C2=O)C=C(C)O1	inactive	–
CC1CCN(CC(=O)N2c3ccccc3Sc3cc4ccccc4cc32)CC1	3.98 µM (active)	–
Cc1ccc(NCCC(=O)c2ccc(Cl)c(Cl)c2)cc1	inactive	–
COc1ccc([C@H](O)c2ccccn2)cc1	–	0.937% [at 11.4 µM] (inactive)
COc1ccc(C(NC(=O)c2ccc(-c3ccccc3)cc2)c2ccccc2)cc1 (stereo not given)	inactive	–
O=C(O)c1c(-c2c3ccc(=O)cc-3oc3cc(O)ccc23)cc2ccccc2c1-c1ccccc1	–	6.33% [at 11.4 µM] (inactive)
C[C@@H](N)C(=O)O	inactive	–
CCOc1ccc(N2C(=O)CN=C2Nc2ccccc2Cl)cc1	inactive	–
Cc1cccc(CNc2ncncc2-c2cccc(NS(C)(=O)=O)c2)c1	20 µM (active)	–

Structure (SMILES)	AC50	activity, negative = inhibition
Cc1cc(NCc2ccccn2)ccc1Br	inactive	–
CCn1c(CCNC(=O)c2ccc(Cl)cc2Cl)n[nH]c1=S	inactive	–
Cc1cnc(CNc2cc(-c3ccccc3C)ncn2)cn1	inactive	–
Cc1cccn2c(/C=N/OCc3ccc(F)cc3)c(-c3ccc(Cl)cc3)nc12	inactive	–
CS(=O)(=O)N1CCC2(CCCN(c3ncccn3)C2)CC1	15.8 µM (active)	–
O=C(N/N=C/C1C(c2ccccc2)C1(Cl)Cl)c1cccc(Br)c1 (stereo not given)	7.08 µM (active)	–
N[C@@H](C(=O)O)c1cc(O)ccc1Cl	inactive	–
Cc1nc2cnc(Nc3ccccc3)nc2n(CCc2ccccc2)c1=O	inactive	–
Clc1ccc(-c2ccnc(Oc3cc(Cl)ccc3Cl)n2)cc1	inactive	–
Cc1[nH]n2c(=O)c(C#N)c(-c3ccccc3)nc2c1-c1ccccc1	inactive	–
CCOc1cccc(CNCCNC(=O)c2nonc2N)c1	2.24 µM (active)	–
O=C(Cn1nnc2ccccc21)N/N=C\C=C\c1ccccc1	inactive	–
Cc1cccc(CN2CCN(CC(=O)O)C2=O)c1	inactive	–
N#Cc1c(NC(=O)C2CC(c3ccccc3Cl)=NO2)sc2c1CCC2 (stereo not given)	inactive	–
CC1(C)CC(=O)C2=C(C1)N(c1ccc(F)cc1)C(N)=C(C#N)C2c1cccs1 (stereo not given)	inactive	–
C=CCNC(=S)NNc1ncnc2sc3c(c12)CC(C)(C)OC3	inactive	–
CCc1ccc(OCC(=O)NC(=S)Nc2ccc(F)cc2)c(Br)c1	inactive	–
O=C(O)C1CCCCC1C(=O)Nc1cc(Cl)ccc1Cl (stereo not given)	inactive	–
CN(C)Cc1cc(C(C)(C)C)ccc1-c1ccc(C(C)(C)C)cc1CN(C)C	–	4.2% [at 11.4 µM] (inactive)
NCCc1nc(-c2nc(C(=O)O)cs2)cs1	–	16.3% [at 11.4 µM] (inactive)
COc1ccc(C(=O)Nn2cnc3ccccc3c2=O)c(OC)c1	inactive	–
